# Screening results: PubChem BioAssay, several laboratories
# In the library only some 12% were active in any assay of this set; here they are far more common.
# KCC2 mod = KCC2 (human) Cl- transport modulation. KCC2 cells, thallium flux FluoZin-2 fluorescence. B-score of Tl+ flux slope (higher = more flux/activation; lower = inhibition) at 10 µM. 2.2% of 190,000 active. AID 1456;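 active = thallium flux slope and its plate-corrected score both differing from the plate sample mean at a set confidence after two filtering rounds, in either direction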;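 note: slope of fluorescence scaled to starting intensity during 10 to 20 s after thallium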
# INS promoter inh = TRM-6 insulin promoter activity inhibition; TRM-6 cells (human fetal islet line), insulin promoter-eGFP reporter, imaging; reporter expression induced with tamoxifen; inhibition, % at 2 µM; 0.9% of 130,000 active; AID 1273;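 active = inhibition above the mean plus 3 SD, with well images judged a real hit on visual review, cut at about 60% in these data, passing the limit was not always enough; inconclusive = inhibition over the cutoff but images rejected on review; inactive = inhibition not above the cutoff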
# WT yeast gro inh = growth inhibition of WT yeast, mitochondrial fusion screen. mitochondrial fusion phenotypic screen, WT strain. inhibition, % at 10 µM. 2.1% of 190,000 active. AID 1362; in the data active = inhibition above about 58%; tested in S. cerevisiae
# ROMK mod = modulates human ROMK potassium channel activity | P48048 | Tet-inducible ROMK, thallium flux fluorescence; actives lie on both sides | B-score at 10 µM | 2% of 130,000 active | AID 1918;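 active = signal ratio slope over the read window, or its plate-corrected B-score, at least 3 SD from the plate mean, either direction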;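 note: B-score of the F/F0 ratio slope over 7 to 12 s after thallium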
# Lmaj promast = inhibitors of Leishmania major promastigote growth. Leishmania major promastigotes, resazurin fluorescence viability. inhibition, % at 10 µM. 9% of 200,000 active; in the data active = inhibition above about 50%;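 note: promastigotes grown with compound for 44 hours at 28 °C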
# Ins promoter up = MIN6 insulin promoter up-regulation | MIN6 insulin promoter-GFP reporter, high-content imaging; hits give high values | z-score at 5 µM | 0.3% of 190,000 active | AID 1625;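 active = z-score above 3 at 5 µM with at least 500 cells counted in the well; inconclusive = wells under 500 cells, flagged as cytotoxic or low count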
# KCC2 secondary = KCC2 (human) modulation, secondary assay. normalised thallium flux (F/F0 slope) at 10 µM. HEK293-KCC2, thallium flux, FluoZin2 fluorescence; hits give high values. AID 1713. shares compounds with KCC2 mod. 15% of 3,700 active;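 active = thallium flux slope above the same plate's solvent-only control mean plus 3 SD; inconclusive = the two replicate wells disagree; inactive = no significant difference from solvent-only control wells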
# KCC2 bumet counter = thallium flux persisting under bumetanide in KCC2 cells, counter-screen secondary assay; shares compounds with KCC2 mod; HEK293-KCC2 + bumetanide/ouabain, thallium flux FluoZin2; hits give high values; normalized thallium flux at 10 µM; 49% of 3,700 active; AID 1714;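 active = thallium entry rate above the same plate's blocked-transporter control wells by more than 3 SD; inconclusive = the two repeat wells disagree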;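 note: raw slope of fluorescence over initial fluorescence between 10 and 20 s after thallium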
# KCC2 sec2 = KCC2 (human) modulation, second secondary assay. shares compounds with KCC2 mod. HEK293-KCC2, thallium flux FluoZin2 fluorescence; actives lie on both sides; F/F0 rise rate, 10–20 s post-thallium. normalized thallium flux at 10 µM. 23% of 3,700 active. AID 1715;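 active = thallium flux slope more than 3 SD above or below the plate's solvent-only control mean, mostly below; inconclusive = the two repeat wells disagreed; inactive = no significant shift from solvent-only controls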;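 note: raw slope with 0.1% DMSO as baseline and bumetanide as block control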
# HEK293 Tl flux = counter-screen for KCC2 modulators: effect in parental HEK293 cells; shares compounds with KCC2 mod; thallium flux FluoZin2, ouabain; baseline-ratio fluorescence slope, 10–20 s after thallium; thallium flux rate (normalised fluorescence) at 10 µM; 46% of 3,700 active;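 active = thallium flux rate significantly above the same plate's solvent-only control wells, beyond their mean plus 3 SD; inconclusive = the two replicate wells gave conflicting results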
# KCC2 ouabain = KCC2 (human) modulation, ouabain retest; shares compounds with KCC2 mod; HEK293-KCC2, thallium flux FluoZin2 fluorescence; bidirectional: low = inhibitor, high = activator; raw Tl+ flux slope (below DMSO = inhibition, above = activation) at 10 µM; 48% of 3,700 active;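 active = thallium flux slope beyond 3 SD from same-plate DMSO control mean in most replicates, usually higher, sometimes lower; inconclusive = repeat tests gave conflicting results; inactive = no significant difference from controls in most replicates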;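 note: slope of initial-normalized fluorescence between seconds 10 and 20 after thallium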
# HEK293 Tl flux2 = acts in parental HEK cells, second KCC2 counter-screen | shares compounds with KCC2 mod | HEK293 parental, thallium flux FluoZin-2 fluorescence slope | thallium flux slope at 10 µM | 33% of 3,700 active;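 active = thallium flux slope above the same plate's solvent-control mean plus 3 SD in both duplicate wells; inconclusive = duplicate wells that disagreed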;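 note: run without ouabain in cells lacking the KCC2 cotransporter; slope of fluorescence scaled to its starting value between 10 and 20 s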
# An asterisk follows results filed as active; ? = inconclusive; nt = no result shown.
SMILES,KCC2 mod,INS promoter inh,WT yeast gro inh,ROMK mod,Lmaj promast,Ins promoter up,KCC2 secondary,KCC2 bumet counter,KCC2 sec2,HEK293 Tl flux,KCC2 ouabain,HEK293 Tl flux2
CC1CCN(c2nc3ccccc3nc2C(C#N)C(=O)OC2CCCCC2)CC1 (stereo not given),0.78,38,nt,nt,37,0.65,nt,nt,nt,nt,nt,nt
CCOC(=O)COc1ccc(/C=C2\NC(=S)N(CC)C2=O)cc1,-6.2*,39,5,-0.8,97*,0.13,0.0068,0.011*,0.029,0.0066,0.014*,0.01
Cc1ccc2c(c1)NC(=O)C(CC(=O)NCCN(C)C)O2 (stereo not given),nt,nt,-8,nt,-3,1.2,nt,nt,nt,nt,nt,nt
NS(=O)(=O)c1ccc(CCNC(=O)CSCc2ccccc2)cc1,nt,nt,7,1.3,-6,-0.78,nt,nt,nt,nt,nt,nt
S=c1[nH]nc(-c2ccc3ccccc3n2)n1-c1ccc(Cl)cc1,14*,nt,12,nt,8,-0.01,0.0069,0.032*,0.043*,0.029*,0.037*,0.026*
Cc1ccc(S(=O)(=O)Cn2nnnc2C(C(C)C)N2CCN(Cc3ccco3)CC2)cc1 (stereo not given),-2.5*,nt,5,nt,-2,-0.28,0.0074,0.0043,0.028,0.008,0.016,0.011
CN(C)c1ccc(/C=C2\SC(=S)N(Nc3ncc(C(F)(F)F)cc3Cl)C2=O)cc1,-2.7,-63,5,nt,-1,nt,nt,nt,nt,nt,nt,nt
O=C(CSc1nnc(-c2cnccn2)n1Cc1ccco1)c1ccc2ccccc2c1,nt,-12,-5,-0.19,6,-0.24,0.015,0.0046,?,?,0.013*,0.0092
CCC(C)NC(=O)C(=O)NC1CCCC1 (stereo not given),0.92,39,-3,0.49,-4,nt,nt,nt,nt,nt,nt,nt
CNC(=S)N/N=C/c1c(C)cccc1Cl,4.4*,nt,nt,nt,nt,0.08,0.0094,0.017*,0.028,0.0085*,?,0.0097
COc1ccc(C)cc1NC(=O)CN1CCN(c2ccccc2F)CC1,-0.079,nt,18,nt,2,-2.3,nt,nt,nt,nt,nt,nt
COC(=O)C1=C(C)N(CCCC(=O)O)C(=O)NC1c1cc2c(cc1[N+](=O)[O-])OCO2 (stereo not given),3.7*,29,16,0.013,-5,0.22,0.0068,?,0.028,0.0073,0.018,0.0098
CCOc1ncccc1C(=O)OCCN1C(=O)c2ccccc2C1=O,5.8*,nt,3,nt,-4,0.66,0.0087,0.0057,0.034,0.0085,0.02,0.012
COC(=O)c1ccc(Nc2c([N+](=O)[O-])c(=O)oc3ccccc23)cc1,-4.5*,nt,nt,0.51,nt,-0.36,0.0085,?,0.029,?,0.027*,?
CCc1nnc(NC(=O)c2ccc3ccccc3n2)s1,6.4*,48,48,0.043,56*,1.1,?,0.027*,0.031,0.013*,?,0.011*
Oc1cccc(/C=N/Nc2cccc3cccnc23)c1,0.44,57,15,-0.12,7,1.1,nt,nt,nt,nt,nt,nt
CCOc1ccc(C2c3c(oc4ccccc4c3=O)C(=O)N2CCCN2CCOCC2)cc1OCC (stereo not given),nt,nt,11,nt,-4,0.01,nt,nt,nt,nt,nt,nt
CC1(C)CC(=O)c2c(-c3cccnc3)n[nH]c2C1,nt,-14,-18,0.37,-1,-0.56,0.01,0.0056,0.034,0.0078,0.02,0.012
CCc1cc2c(SCC(=O)C(C#N)=C3N(C)c4ccccc4N3C)ncnc2s1,nt,18,17,-1.2,-2,0.35,0.0079,0.0095*,0.03,0.007,0.015,0.0098
O=C(NCc1ccccc1)NC1(C(=O)N2CCCC2)CCCCC1,nt,-23,-12,-0.67,-1,0.43,nt,nt,nt,nt,nt,nt
Cc1ccn2cc(-c3cccc(NC(=O)C(C)C)c3)nc2c1,0.7,0,18,-0.25,7,-0.03,nt,nt,nt,nt,nt,nt
COc1ccc(C(=O)N2CCc3cc(OC)c(OC)cc3C2c2cccc([N+](=O)[O-])c2)cc1OC (stereo not given),nt,nt,7,0.19,15,-0.32,nt,nt,nt,nt,nt,nt
N#C/C(=C(O)\C=C\c1ccccc1)c1nc2ccccc2[nH]1,6.6*,nt,nt,nt,nt,0.62,0.0058,0.0049,?,0.0076,0.019,0.01
O=C(NC(=S)N1CCOCC1)C12CC3CCC(CC(C3)C1)C2,2.6,nt,-6,nt,-9,-0.8,nt,nt,nt,nt,nt,nt
Cc1ccc(N2C(=O)C(Cc3ccc(O)cc3)NC2=S)cc1C (stereo not given),-3.9*,43,-2,-0.019,-5,0.29,0.0088,0.0047,0.032,0.0074,0.023,0.01
SMILES,KCC2 mod,INS promoter inh,WT yeast gro inh,ROMK mod,Lmaj promast,Ins promoter up,KCC2 secondary,KCC2 bumet counter,KCC2 sec2,HEK293 Tl flux,KCC2 ouabain,HEK293 Tl flux2
CCSc1nc2c(c(=O)[nH]c(=O)n2C)n1C/C=C(/C)Cl,7*,nt,4,0.27,-4,0.38,0.0088,0.0066,0.033,0.007,0.02,0.01
Cc1ccc(C(=O)CSc2ncnc3sc4c(c23)CCCC4)cc1,5.3*,-100,3,nt,-7,-1.1,0.014*,0.033*,0.032,0.026*,0.03*,?
COc1ccccc1NC(=O)Nc1ccc(Cc2ccncc2)cc1,-2.5,nt,10,-1.8,12,-0.05,nt,nt,nt,nt,nt,nt
CCOc1ccc(/C=C2\SC(=S)N(NS(=O)(=O)c3ccccc3)C2=O)cc1OC,7*,nt,nt,nt,nt,-0.3,?,0.028*,0.034,0.014*,?,0.018*
Cc1cc(C(=O)NNC(=O)c2ccc(C(F)(F)F)cc2)no1,4.9,nt,nt,1.2,nt,nt,nt,nt,nt,nt,nt,nt
C=CCN1C(c2ccc(OCC)cc2)=CS/C1=C(\C#N)c1nnc2n1CCCCC2,-5.8*,nt,10,nt,6,-0.42,0.013,0.0041,0.02*,0.0061*,0.011*,0.0083
COc1ccccc1-n1cc(-c2ccc([N+](=O)[O-])cc2)[nH]c1=S,0.043,nt,nt,-0.28,nt,-0.41,nt,nt,nt,nt,nt,nt
Cn1c(CSCc2ccccc2)nnc1SCC(=O)Nc1nccs1,6.2*,-24,1,-0.86,2,0.12,0.0058,0.004,0.028,0.0067,0.017,0.0093
Fc1ccccc1COc1ccc2ccccc2c1CNc1nn[nH]n1,-5.9*,-82,-8,-0.28,-9,0.36,0.0059,0.0043,0.02*,?,0.0087*,?
O=[N+]([O-])c1ccc(NC(=S)NCCc2ccc(F)cc2)cc1,-6.1*,nt,85*,nt,20,-1.1,0.0069,0.0038,0.021*,0.0052*,0.01*,0.008*
COc1ccccc1N1CCN(Cc2cccs2)CC1,-0.036,nt,nt,-0.081,-2,nt,nt,nt,nt,nt,nt,nt
O=C(OC(C(=O)NC1CCCC1)c1cccnc1)C1=Cc2ccccc2OC1 (stereo not given),-3.2*,-62,14,nt,94*,-0.34,0.0084,?,0.033,0.0077,0.018,0.011
